The list is not random: actives were taken first. Their share in the collection is about 14%.
USP8 inh – blocks human USP8 ubiquitin-rhodamine cleavage | P40818 | purified USP8, Ub-rhodamine cleavage fluorescence, 30 min | inhibition, % at 20 µM | hit rate 4.2% among 47,000 | AID 1645853
USP30 inh – human USP30 deubiquitinase inhibition. inhibition, % at 25 µM. purified USP30, Ub-rhodamine cleavage fluorescence. hit rate 5.3% among 47,000. AID 1645860. Q70CQ3
Target sequence (Q70CQ3 whole entry, looked up): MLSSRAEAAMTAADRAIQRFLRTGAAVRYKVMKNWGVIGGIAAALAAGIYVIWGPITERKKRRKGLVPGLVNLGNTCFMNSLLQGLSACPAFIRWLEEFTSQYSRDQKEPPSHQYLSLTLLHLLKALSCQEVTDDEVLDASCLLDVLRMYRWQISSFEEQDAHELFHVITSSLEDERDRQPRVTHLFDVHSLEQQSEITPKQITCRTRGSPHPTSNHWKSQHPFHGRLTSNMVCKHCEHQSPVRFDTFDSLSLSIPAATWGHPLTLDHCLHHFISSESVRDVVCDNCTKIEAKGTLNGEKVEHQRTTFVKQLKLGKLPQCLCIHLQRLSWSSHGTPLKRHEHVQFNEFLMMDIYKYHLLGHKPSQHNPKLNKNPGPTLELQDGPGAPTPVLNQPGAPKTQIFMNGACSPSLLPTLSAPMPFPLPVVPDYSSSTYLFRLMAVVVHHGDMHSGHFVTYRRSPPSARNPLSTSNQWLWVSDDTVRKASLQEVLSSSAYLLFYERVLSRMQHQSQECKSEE
USP10 inh – human USP10 deubiquitinase inhibition; hit rate 1.1% among 47,000; AID 1645856; Q14694; purified USP10, Ub-rhodamine fluorescence, 60 min; inhibition, % at 20 µM
USP17 inh – human USP17-like deubiquitinase inhibition | A8MUK1 | inhibition, % at 50 µM | AID 1645855 | hit rate 6.5% among 47,000 | purified USP17, Ub-rhodamine cleavage fluorescence, 3 h
USP28 block – blocks human USP28 ubiquitin-rhodamine cleavage; inhibition, % at 25 µM; purified USP28, Ub-rhodamine cleavage fluorescence, 30 min; hit rate 3% among 47,000
The depositor's hits bear a star. Cut-off read from the data, not from the text of the source: active = inhibition above about 30%; inactive = the rest.

Results for CC(C)(C)C(=O)NC(c1ccccc1)c1nnc(N2CCOCC2)o1 (centres undefined) ?
USP8 inh: 7; USP30 inh: 3; USP10 inh: 0; USP17 inh: 4; USP28 block: 74*

What do the screens show for `O=C(Cc1ccc(Cl)cc1)Nc1ccc2nn(-c3ccc(F)cc3)nc2c1`?
USP8 inh: 3; USP10 inh: 20; USP17 inh: 45*

How did COc1ccc(CNC(=O)CCCc2nnc3c(=O)n(-c4cc(C)cc(C)c4)ccn23)cc1 do in these assays?
USP8 inh: 78*; USP30 inh: -1; USP10 inh: 35*; USP17 inh: 39*; USP28 block: 9

How did CCOc1ccc(-n2ccnc(SCC(=O)Nc3ccccc3Cl)c2=O)cc1 do in these assays?
USP8 inh: 53*; USP30 inh: -37; USP10 inh: -1; USP17 inh: 30*; USP28 block: 14

How did CC(=O)N1C[C@@H]2C(=O)NC3(CCN(S(=O)(=O)c4ccccc4)CC3)[C@@H]2C1 do in these assays?
USP8 inh: -22; USP30 inh: -13; USP10 inh: 3; USP17 inh: -1; USP28 block: -4

What do the screens show for `O=C(CC(NCc1ccco1)C(=O)O)Nc1cccc(Cl)c1Cl` (centres undefined)?
USP8 inh: 7; USP30 inh: 32*; USP10 inh: 0; USP17 inh: 8; USP28 block: 5

How did O=C1NCCCC1Cc1ccc(-c2cccc(C(=O)N3CCc4ccccc4C3)c2)cc1 (centres undefined) do in these assays?
USP8 inh: 61*; USP30 inh: 35*; USP10 inh: 6; USP17 inh: 55*; USP28 block: 20

How did Cc1cnnn1-c1ccc(C(=O)Nc2cc(Cl)ccc2Cl)cc1 do in these assays?
USP8 inh: 0; USP30 inh: 24; USP10 inh: 0; USP17 inh: 68*; USP28 block: 9

What do the screens show for `CCCc1noc(-c2ccc(-n3cnc(C(=O)N4CCCC4)c3)nc2)n1`?
USP8 inh: 11; USP30 inh: 15; USP10 inh: 3; USP17 inh: 3; USP28 block: 7

What do the screens show for `O=C(C1CCCC1)N1CCCC(c2nn(CCOc3ccccc3)c3nccnc23)C1` (centres undefined)?
USP8 inh: 0; USP30 inh: 0; USP10 inh: 2; USP17 inh: -6; USP28 block: 9

How did Cc1c(CC(=O)N[C@@H](Cc2c[nH]c3ccccc23)C(=O)O)c(=O)oc2cc(O)c(Cl)cc12 do in these assays?
USP8 inh: 0; USP30 inh: -41; USP10 inh: -10; USP17 inh: 2; USP28 block: -1

What do the screens show for `C[C@H](NC(=O)C1COc2ccccc2O1)C(=O)Nc1nc2ccccc2[nH]1` (some centres undefined)?
USP8 inh: -10; USP30 inh: 0; USP10 inh: 0; USP17 inh: 2; USP28 block: 6

Results for O=C(NCc1ccccc1)[C@@H]1Cc2c([nH]c3ccccc23)C2c3ccccc3C(=O)N21 (some centres undefined) ?
USP8 inh: 0; USP30 inh: -64; USP10 inh: -2; USP17 inh: 1; USP28 block: -3

How did CC(C)Cc1nc2sc3c(SCc4ccc(Br)cc4)ncnc3c2c2c1COC(C)(C)C2 do in these assays?
USP8 inh: 3; USP30 inh: -2; USP10 inh: -3; USP17 inh: -1; USP28 block: -8

What do the screens show for `CCn1c(=O)c(C(=O)Nc2ccc(Br)c(C)c2)nc2ccccc21`?
USP8 inh: -21; USP30 inh: 40*; USP10 inh: 1; USP17 inh: 20; USP28 block: 7

What do the screens show for `Cc1ncc(-c2ccc3c(c2)OCO3)c(-c2nccs2)n1`?
USP8 inh: -23; USP30 inh: inactive; USP10 inh: -7; USP17 inh: -155; USP28 block: -94

What do the screens show for `O=C(C1CCC1)N1CCC(c2nc3c(nnn3Cc3c(F)cccc3Cl)c(=O)[nH]2)CC1`?
USP8 inh: 0; USP30 inh: 6; USP10 inh: 3; USP17 inh: -5; USP28 block: -8

How did Brc1ccc(-c2cn3c4ccccc4n(CCN4CCCCC4)c3n2)cc1 do in these assays?
USP8 inh: 48*; USP30 inh: 18; USP10 inh: -6; USP17 inh: 20; USP28 block: 9

How did Cc1cc(NC(=O)CSc2nccn2-c2ccc(F)cc2)no1 do in these assays?
USP8 inh: -2; USP30 inh: 13; USP10 inh: 0; USP17 inh: 1; USP28 block: 5

What do the screens show for `COc1ccccc1CNC(=O)C1c2ccccc2C(=O)N1Cc1ccc(C)cc1` (centres undefined)?
USP8 inh: 27; USP30 inh: 86*; USP10 inh: 4; USP17 inh: 75*; USP28 block: 9

Results for Cn1c(SCC(=O)NC2CCCC2)nnc1-c1nc(-c2ccccc2)no1 ?
USP8 inh: 9; USP30 inh: 24; USP10 inh: 0; USP17 inh: 16; USP28 block: 6

How did COc1ccc(-c2ccc(SCC(=O)Nc3ccc(F)cc3)nn2)cc1OC do in these assays?
USP8 inh: 83*; USP30 inh: 21; USP10 inh: 16; USP17 inh: 17; USP28 block: -17

How did CNc1nccnc1C1CN(C(=O)c2c(C(C)C)noc2C)CCO1 (centres undefined) do in these assays?
USP8 inh: 32*; USP30 inh: 10; USP10 inh: 0; USP17 inh: 6; USP28 block: 0

What do the screens show for `CO/C=C/C(=O)c1cc2cnc3c(=N)cc(NC(C)=O)c([nH]1)c23`?
USP8 inh: 42*; USP30 inh: -26; USP10 inh: -7; USP17 inh: 54*; USP28 block: 43*

What do the screens show for `Cc1ccc(CNC(=O)CCCc2nnc3c(=O)n(-c4cccc(F)c4)ccn23)cc1`?
USP8 inh: 36*; USP30 inh: 5; USP10 inh: -3; USP17 inh: 14; USP28 block: 7

What do the screens show for `CCN1C(SCC(=O)Nc2ccccc2Cl)=NS(=O)(=O)c2ccccc21`?
USP8 inh: -131; USP30 inh: 8; USP10 inh: 0; USP17 inh: -32; USP28 block: -2

How did COc1ccc(Cl)cc1NC(=O)N1CCC2(C1)Nc1cccnc1NC2=NC(C)(C)C (centres undefined) do in these assays?
USP8 inh: -33; USP30 inh: -131; USP10 inh: -7; USP17 inh: -36; USP28 block: -46

What do the screens show for `Cn1c2ccccc2c2ncn(Cc3ccc(F)cc3)c(=O)c21`?
USP8 inh: -1; USP30 inh: 34*; USP10 inh: 7; USP17 inh: 71*; USP28 block: 32*

How did O=C(Nc1ccc2c(c1)OCCO2)Nc1nnc(CC(=O)N2CCOCC2)s1 do in these assays?
USP8 inh: -3; USP30 inh: 2; USP10 inh: 5; USP17 inh: -7; USP28 block: 7

Results for Brc1ccc2nc(Nc3cccc4ccccc34)nc(-c3ccccc3)c2c1 ?
USP8 inh: -228; USP30 inh: -68; USP10 inh: -11; USP17 inh: -61; USP28 block: -28

High-throughput results as filed in PubChem BioAssay.
